The source made the active and inactive calls.

Test [1] is described as follows: adipocyte viability effects, profiling panel, cell-based, 3T3-L1 adipocytes, calcein-AM fluorescence, 48 h, basal (AID 1163). The conditions noted are these: 3T3-L1 adipocytes viability, higher = more signal.
Test [2] is described as follows: HepG2 cell viability effects, profiling panel, calcein-AM fluorescence, 48 h, basal (AID 1164). The conditions noted are these: higher = more signal.
A short description of test [3]: MM1S cell viability effects, profiling panel, calcein-AM fluorescence, 48 h, basal (AID 1165).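 Further: viability of MM1S multiple myeloma cells under basal unstimulated conditions.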 The following applies: higher = more signal.
The nature of test [4]: basal RPMI8226 viability, no added stimulus, profiling panel, cell-based, calcein-AM fluorescence, 48 h, PK04 Diversity Set (AID 1166).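 Further: cells grown under basal conditions without added stimulus.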 The conditions noted are these: RPMI8226 myeloma viability, higher = more signal.
The nature of test [5]: basal HepG2 mitochondrial membrane potential changes, profiling panel, cell-based, JC-1 fluorescence, 24 h, 100 nL compound (AID 1167). The conditions noted are these: higher = more signal.
A short description of test [6]: basal 3T3-L1 adipocyte mitochondrial potential changes, profiling panel, cell-based, JC-1 fluorescence, 3T3-L1 adipocytes, 24 h, 100 nL compound (AID 1168). The conditions noted are these: JC-1 mitochondrial fluorescence, higher = more signal, called active from +8 up or from −8 down.
Test [7] is described as follows: basal RPMI8226 mitochondrial membrane potential changes, profiling panel, cell-based, JC-1 fluorescence, 24 h, 100 nL compound (AID 1169). The following applies: RPMI8226 myeloma, JC-1 mitochondrial potential fluorescence, higher = more signal.
A short description of test [8]: basal MM1S mitochondrial membrane potential changes, profiling panel, cell-based, JC-1 fluorescence, 24 h, 100 nL compound (AID 1170). The conditions noted are these: higher = more signal.
A short description of test [9]: A549 lung cancer cell viability effects, profiling panel, resazurin fluorescence, 24 h, PK04 Diversity Set (AID 1171). The conditions noted are these: higher = more signal, called active from +8 up or from −8 down. Background: Resazurin is reduced to fluorescent resorufin, in cell work by metabolically active cells.
The nature of test [10]: HepG2 liver cancer cell viability effects, profiling panel, resazurin fluorescence, 24 h, PK04 Diversity Set (AID 1172). The following applies: higher = more signal.
The nature of test [11]: basal S. cerevisiae growth modulation, no modifier, primary screen, OD600, strain BY4716, 24 h, basal condition (AID 1173). The conditions noted are these: OD600, 24 h, higher = more signal, called active from +8 up or from −8 down.
Test [12] in a line: MM1S myeloma cell viability, profiling panel, resazurin fluorescence, basal, 24 h, PK04 Diversity Set (AID 1174). The following applies: higher = more signal, called active from +8 up or from −8 down.
Test [13] deals with Dihydroorotate dehydrogenase (quinone), mitochondrial (Plasmodium falciparum (isolate 3D7)) (UniProt Q08210). Kind of test: PfDHODH enzyme inhibitors, primary screen, biochemical, C-terminal His tag, absorbance 600 nm (AID 1175).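 Further: recombinant parasite enzyme with a five histidine tag at its C terminus.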 The following applies: DCIP absorbance 600 nm, higher = more signal, called active from +8 up or from −8 down.
A short description of test [14]: S. cerevisiae RM11-1a growth modifiers, primary screen, strain RM11-1a, OD600, basal, 24 h (AID 1177).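 Further: cultures grown under basal conditions with no added stressor.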 The following applies: OD600, 24 h, higher = more signal, called active from +8 up or from −8 down.
A short description of test [15]: E. coli acrAB mutant growth effects, primary screen, E. coli filamentation inducers, strain DRC39, OD650, 24 h (AID 1178).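 Further: growth measured as culture turbidity by optical density at 650 nm.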 The conditions noted are these: higher = more signal, called active from +8 up or from −8 down.
A short description of test [16]: E. coli acrAB mutant growth effects, primary screen, E. coli filamentation inducers, strain DRC39, OD650, 48 h (AID 1179).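 Further: screen aims at cell division blockers that make cells filament.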 The following applies: E. coli DRC39 delta-acrAB growth, higher = more signal, called active from +8 up or from −8 down.
The nature of test [17]: RPMI8226 myeloma cell viability, profiling panel, resazurin fluorescence, basal, 24 h, PK04 Diversity Set (AID 1180).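 Further: RPMI8826 multiple myeloma cell line at 5000 cells per well.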 The following applies: higher = more signal.
Test [18] concerns the target E3 ubiquitin-protein ligase XIAP (Homo sapiens) (UniProt P98170). Kind of test: XIAP binders, primary screen, biophysical, small-molecule microarray, fluorescence 635 nm (AID 1181).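 Further: score merges 667 nm emission and signal to noise over triplicate slides.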 The following applies: small-molecule microarray binding, higher = more signal.
For test [19], the system named is XIP peptide (Xip251-270) binding. Kind of test: small-molecule binders of XIP peptide, primary screen, biochemical, small-molecule microarray, fluorescence 635/667 nm, 0.1 µg/mL protein (AID 1182). The conditions noted are these: fluorescent protein binding, 635 nm, higher = more signal, called active from +8 up or from −8 down.
In another test the test system is XIP peptide (Xip251-270). Kind of test: small-molecule binders of XIP peptide, primary screen, biochemical, small-molecule microarray, fluorescence 635/667 nm, 0.5 µg/mL protein (AID 1183). The following applies: small-molecule microarray binding, fluorescence 635 nm; higher = more signal.

Sequence of Dihydroorotate dehydrogenase (quinone), mitochondrial (Plasmodium falciparum (isolate 3D7)) (Q08210 whole entry, looked up): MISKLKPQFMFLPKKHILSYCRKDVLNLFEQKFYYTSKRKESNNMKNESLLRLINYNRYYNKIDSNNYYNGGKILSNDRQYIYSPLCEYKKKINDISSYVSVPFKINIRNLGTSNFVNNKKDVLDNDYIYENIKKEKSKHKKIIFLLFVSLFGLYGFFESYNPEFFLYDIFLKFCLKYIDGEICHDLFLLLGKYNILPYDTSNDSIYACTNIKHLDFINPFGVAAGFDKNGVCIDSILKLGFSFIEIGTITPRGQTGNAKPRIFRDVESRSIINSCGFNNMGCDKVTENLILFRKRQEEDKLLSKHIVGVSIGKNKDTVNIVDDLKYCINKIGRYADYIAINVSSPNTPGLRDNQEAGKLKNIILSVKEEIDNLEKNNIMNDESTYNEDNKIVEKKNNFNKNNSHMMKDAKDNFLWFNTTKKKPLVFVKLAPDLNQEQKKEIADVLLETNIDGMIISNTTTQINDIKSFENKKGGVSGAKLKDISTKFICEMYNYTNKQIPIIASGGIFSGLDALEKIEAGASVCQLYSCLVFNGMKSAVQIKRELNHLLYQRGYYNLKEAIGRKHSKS
Sequence of E3 ubiquitin-protein ligase XIAP (Homo sapiens) (P98170 whole entry, looked up): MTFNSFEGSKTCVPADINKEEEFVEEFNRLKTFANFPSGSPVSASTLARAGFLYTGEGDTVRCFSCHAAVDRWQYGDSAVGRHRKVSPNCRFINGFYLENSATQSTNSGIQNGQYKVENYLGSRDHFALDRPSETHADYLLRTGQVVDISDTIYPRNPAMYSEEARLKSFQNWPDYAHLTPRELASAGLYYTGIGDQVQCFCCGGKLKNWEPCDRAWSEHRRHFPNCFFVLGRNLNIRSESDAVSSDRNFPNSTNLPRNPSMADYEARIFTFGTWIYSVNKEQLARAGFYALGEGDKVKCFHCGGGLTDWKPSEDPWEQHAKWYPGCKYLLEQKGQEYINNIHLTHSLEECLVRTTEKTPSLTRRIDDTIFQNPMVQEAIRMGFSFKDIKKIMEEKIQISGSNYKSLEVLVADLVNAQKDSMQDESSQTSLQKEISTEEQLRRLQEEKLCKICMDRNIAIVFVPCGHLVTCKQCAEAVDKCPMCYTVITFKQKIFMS

`COCCOC(=O)N1C(=O)[C@@]2(c3ccccc31)[C@H](C(=O)Nc1nc3ccccc3s1)[C@H]1C(=O)O[C@H](c3ccccc3)[C@H](c3ccccc3)N1[C@@H]2c1ccc(O)cc1`: the z-score in test [1] is 0.471; in [2], -1.49; in test [3] it was -3.26; in [4] it was -3.76; in [5], -3.44; in [6], 1.01 (inactive). The z-score is -1.05 in test [7]; -1.87 in test [8]; 0.35 (inactive) in test [9]; 0.148 in test [10]; 2.4 (inactive) in test [11]; -1.22 (inactive) in [12]. Besides, the z-score in test [14] was 4.4 (inactive); in test [15], 1.23 (inactive); in test [16], 1.84 (inactive); in [17] it was -0.898. The composite z-score in [13] was -2.63 (inactive); in [18], -0.0025; in test [19] it was 1.03 (inactive); with XIP peptide (Xip251-270) it was 0.748.
Regarding `Cc1ccc(S[C@]2(C(=O)NC3CC3)CC(=O)N(Cc3ccccc3C(F)(F)F)[C@@H]2c2ccc(CO)cc2I)cc1`, the z-score is 0.421 in [1]; -0.4 in [2]; -2.65 in [3]; -2.11 in [4]; 1.44 in test [5]; 0.525 (inactive) in test [6]. The z-score is -0.513 in test [7]; -0.93 in [8]; 0.149 (inactive) in [9]; 0.436 in test [10]; -8 (inactive) in [11]; -1.93 (inactive) in test [12]. Also, the z-score is -2.07 (inactive) in test [14], 0.413 (inactive) in [15], 0.303 (inactive) in test [16] and -1.84 in [17]. The composite z-score in [13] is -2.6 (inactive); in [18] it was -0.29; in [19] it was 0.0437 (inactive); in the test with XIP peptide (Xip251-270), -0.811.
Regarding `CC(C)C[C@@H]1NC(=O)[C@@]23C(=O)N[C@@H](Cc4ccccc4)C2[C@H](C)[C@@]2(C)O[C@H]2C3/C=C/C/C=C\CNC(=O)[C@H](Cc2ccccc2)NC1=O` (stereo not given in full), the z-score in test [1] is 1.14; in [2], 0.331; in test [3], 0.0263; in test [4] it was -0.928; in test [5], 1.42; in [6], 0.868 (inactive). The z-score in [7] was -0.0886; in test [8], 0.851; in [9], 0.703 (inactive); in test [10], 0.182; in test [11], -2.28 (inactive); in test [12], -0.295 (inactive). Moreover, the z-score in test [14] was -0.748 (inactive); in [15] it was 2.7 (inactive); in test [16], 1.22 (inactive); in [17], 0.468. Also, the composite z-score is 0.113 (inactive) in test [13], 0.52 in test [18], 0.0183 (inactive) in test [19] and 0.789 in the test with XIP peptide (Xip251-270).
Take `CCCNC(=O)[C@@H]1c2ccccc2C(=O)N(Cc2cc(C(F)(F)F)cc(C(F)(F)F)c2)[C@H]1c1ccc(CO)cc1`: the z-score in test [1] was 1.6; in test [2] it was 0.174; in test [3] it was -0.298; in test [4], -1; in test [5], 1.4; in test [6], -0.652 (inactive). Moreover, the z-score in [7] is 0.188; in [8] it was 1.01; in [9] it was 0.741 (inactive); in test [10], 0.397; in test [11], -0.367 (inactive); in test [12] it was 1.52 (inactive). Moreover, the z-score in test [14] is 0.288 (inactive); in test [15], 1.06 (inactive); in test [16], -0.625 (inactive); in [17], 1.63. Further, the composite z-score in [13] was 0.754 (inactive); in test [18] it was -0.374; in [19], 0.133 (inactive); in the test on XIP peptide (Xip251-270), 0.219.
For the compound `COC(=O)C1=CC(CCCO)=CC(C2CC2)N(Cc2cc3c(cc2Br)OCO3)C=C1C(=O)OC` (stereo not given), the z-score in test [1] is 1.19; in [2] it was 0.489; in test [3], 0.0635; in test [4] it was 0.627; in [5] it was 1.1; in test [6], 0.857 (inactive). For the same compound, the z-score in test [7] was -0.147; in test [8], 1.28; in [9], 0.565 (inactive); in [10], 0.365; in test [11], -1.81 (inactive); in [12], 1.06 (inactive). Also, the z-score is -0.847 (inactive) in [14], 0.489 (inactive) in [15], -0.0093 (inactive) in [16] and 1.45 in test [17]. The composite z-score in test [13] was -0.509 (inactive); in [18] it was 0.295; in test [19], 1.68 (inactive); in the test on XIP peptide (Xip251-270), 0.0315.
With `CO[C@H]1O[C@H](CO)[C@@H](OC(=O)Nc2ccccc2)[C@H](OC(=O)Nc2ccc3c(c2)OCO3)[C@H]1OC(=O)Nc1ccc2c(c1)OCO2`, the z-score in test [1] was 1.27; in test [2] it was -1.27; in test [3], -1.03; in test [4], -1.98; in test [5] it was -0.136; in test [6], 3.03 (inactive). In addition, the z-score is -0.629 in test [7]; 0.398 in test [8]; -1.33 (inactive) in test [9]; -0.697 in test [10]; -0.613 (inactive) in [11]; -0.652 (inactive) in [12]. Also, the z-score was 1.69 (inactive) in test [14], 2.13 (inactive) in test [15], 0.828 (inactive) in test [16] and -0.638 in test [17]. In addition, the composite z-score in test [13] is -0.48 (inactive); in test [18], 0.137; in test [19], 1.04 (inactive); in the test with XIP peptide (Xip251-270), 0.846.
Regarding `CC(C)CCC[C@@H](C)[C@H]1CC[C@@]2(C)C3=C(CC[C@]12C)[C@@]1(C)CC[C@H](OC(=O)CCl)C(C)(C)C1CC3` (stereo not given in full), the z-score in test [1] was 0.155; in test [2] it was 1.17; in [3], 0.405; in test [4], 0.895; in [5] it was 1.58; in [6], -0.207 (inactive). In addition, the z-score is -0.493 in [7]; 1.07 in test [8]; 0.96 (inactive) in [9]; 1.16 in [10]; -0.795 (inactive) in test [11]; 0.33 (inactive) in test [12]. The z-score in [14] was -0.249 (inactive); in test [15], 2.93 (inactive); in test [16], 1.59 (inactive); in test [17] it was 0.444. Besides, the composite z-score was 0.141 (inactive) in test [13], 0.106 in [18], 0.133 (inactive) in test [19] and 0.174 in the test on XIP peptide (Xip251-270).
As for `O=C1O[C@@H](c2ccccc2)[C@@H](c2ccccc2)N2[C@@H](c3ccc(OCCO)cc3)[C@]3(C(=O)Nc4ccc(C#CC5(O)CCCCCC5)cc43)[C@@H](C(=O)NC[C@H](O)c3ccccc3)[C@H]12`, the z-score in test [1] is 1.71; in test [2], 0.394; in [3] it was -0.987; in [4] it was 0.208; in test [5], -1.7; in [6] it was 0.548 (inactive). Also, the z-score was -0.535 in test [7]; -0.197 in test [8]; 0.883 (inactive) in [9]; 0.18 in [10]; 0.842 (inactive) in [11]; 0.786 (inactive) in test [12]. Moreover, the z-score in [14] was 2.1 (inactive); in test [15], 1.06 (inactive); in test [16], 1.12 (inactive); in test [17], 0.966. Moreover, the composite z-score in test [13] was 0.935 (inactive); in test [18] it was -0.304; in test [19] it was 0.673 (inactive); with XIP peptide (Xip251-270), 0.819.
